Measurements as given in the supplement of paper PMC3334620.
The full ranking holds about 33,000 sequences; the median of “E-score (-0.5 to 0.5)” is about -0.035, and the highest 2% start at about 0.35. This is one part of a sample in which the highest values are shown more often than they occur.

Biological target: T1, Pdr3 (UniProt P33200)
T1 sequence: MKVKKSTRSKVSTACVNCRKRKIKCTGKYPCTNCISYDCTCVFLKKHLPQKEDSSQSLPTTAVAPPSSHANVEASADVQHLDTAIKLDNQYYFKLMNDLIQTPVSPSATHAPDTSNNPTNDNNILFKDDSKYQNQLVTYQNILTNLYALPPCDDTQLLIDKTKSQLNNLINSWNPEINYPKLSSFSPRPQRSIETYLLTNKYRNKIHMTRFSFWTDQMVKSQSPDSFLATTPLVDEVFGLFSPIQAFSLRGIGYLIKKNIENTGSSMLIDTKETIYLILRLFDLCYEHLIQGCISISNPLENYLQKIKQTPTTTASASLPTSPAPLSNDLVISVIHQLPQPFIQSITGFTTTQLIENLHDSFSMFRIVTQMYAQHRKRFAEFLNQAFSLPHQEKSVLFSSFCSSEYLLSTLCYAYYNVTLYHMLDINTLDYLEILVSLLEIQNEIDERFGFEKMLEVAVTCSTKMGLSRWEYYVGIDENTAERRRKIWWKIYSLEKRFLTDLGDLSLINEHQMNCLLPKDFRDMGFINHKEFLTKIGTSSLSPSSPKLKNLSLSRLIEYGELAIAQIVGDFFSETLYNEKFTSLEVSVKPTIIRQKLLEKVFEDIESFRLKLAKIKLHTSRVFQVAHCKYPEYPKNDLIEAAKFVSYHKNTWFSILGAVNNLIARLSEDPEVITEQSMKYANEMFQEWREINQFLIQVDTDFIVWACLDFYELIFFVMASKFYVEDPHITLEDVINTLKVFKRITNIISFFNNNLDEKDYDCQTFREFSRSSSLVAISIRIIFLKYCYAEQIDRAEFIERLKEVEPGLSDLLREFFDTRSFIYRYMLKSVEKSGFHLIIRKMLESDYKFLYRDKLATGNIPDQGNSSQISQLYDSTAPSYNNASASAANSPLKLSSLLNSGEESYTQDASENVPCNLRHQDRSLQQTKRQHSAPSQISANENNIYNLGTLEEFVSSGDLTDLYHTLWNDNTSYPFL
Assay: PBM E-score (8-mer binding enrichment) (E-score (-0.5 to 0.5)); higher = stronger / more preferred TF binding
Settings: protein concentration: 200 nM; construct: GST-full length
Experimental: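 Universal 'all 10-mer' protein binding microarrays (Agilent AMADID 015681) probed with GST-tagged S. cerevisiae TFs (full-length or DBD) made by in vitro transcription/translation (PURExpress), about 100-200 nM. Bound TF was detected with fluorescent anti-GST. Each ungapped 8-mer (which stands for itself and its reverse complement) is scored by the PBM enrichment score (E-score), a modified Wilcoxon-Mann-Whitney statistic from -0.5 to +0.5, computed with the Universal PBM Analysis Suite. Scale: above 0.35 generally sequence-specific binding.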

Sequence | PBM E-score
ATGGTCCA | -0.203
AACTCCGT | 0.271
ATAGAAAG | -0.0611
GCGGACCA | 0.366
CAGATCCG | 0.314
ACGGACAC | 0.321
AATTTAAT | 0.128
CCTTGTGA | -0.0319
TGCGATAA | 0.0592
AAATTCCA | 0.0847
CGGAGCCC | 0.208
GTAGCGTA | -0.0161
CAGGAACG | -0.0257
CAAGGTAC | -0.25
CGCGGTCA | 0.307
CCTCCGGA | 0.416
CCAGGTTA | -0.0429
CCGATCTA | 0.0827
GCCTTCCC | -0.1
CGCGCGCA | 0.347
TCCATCAA | 0.0544
CGGAAGAC | 0.393
CCAACGGC | -0.0155
CACCGGAG | 0.253
ATGCGGAC | 0.134

Sequence | PBM E-score
TCCGATAA | 0.289
CAATCCCA | -0.105
CGGATCAA | 0.356
AGCGGATC | 0.374
CGAAGGTA | 0.0358
CGATTCCG | 0.466
CAGAACAA | 0.0215
CGGGAAGA | 0.391
CAAATTGC | 0.0819
CGGAACTA | 0.473
AGGAAAGC | -0.105
GAGGTCAC | -0.0512
AGTCCGGC | 0.216
ATCTGGGG | -0.109
ACCTCCTA | -0.192
AGTTCCCC | 0.0744
CGGCCGGA | 0.396
AATGGAGG | 0.0106
CGCAAATA | 0.125
ACGGTGAA | -0.0181
ACAGAGCC | -0.128
GAGCGTCC | -0.174
AGTTGACG | -0.0734
CTCCGGTA | 0.321
CGGAGCGC | 0.266

Sequence | PBM E-score
ACCACGGC | 0.135
CTCGCTGC | 0.00281
CTCCGGTC | 0.328
GGCGAGCA | 0.0206
CCGTCTAG | 0.178
GAAGGAAA | -0.00233
GCGGGAAA | 0.332
CGGCGCCA | 0.171
GGAACGCA | 0.275
AGGGATTA | -0.132
ATTACCGG | 0.243
AAACTGGC | -0.0559
ATCCCGGC | 0.419
GCGGAATA | 0.398
GTGCGGCA | 0.0901
AGGGTGTG | -0.0975
AGTCGGAA | 0.414
AGTATGCC | -0.0201
GAACTAGC | -0.00564
AGCTTAAG | -0.0452
CTGGATTC | 0.105
CCCGGGAG | 0.397
CCGCCGGC | 0.401
GTCCGGTA | 0.181
CTATCCAC | 0.0063

Sequence | PBM E-score
ATAGCGTC | -0.153
CGCCTGGC | -0.0374
ACCTCCGG | 0.402
CTACTTAC | -0.312
TAAACCAA | -0.263
ACTCCCGG | 0.356
CATTGCAC | -0.0987
ATTGCGAA | -0.0818
ACCCATGC | -0.0401
GTCGGATA | 0.218
CGCGGATC | 0.431
ATTCCGGG | 0.458
CCGCGGGC | 0.484
AAGGAAGC | -0.0529
AGATGCGC | 0.0125
CGGCACAA | 0.121
CCCGCGCC | 0.265
ACGTTCCA | 0.0623
GCCCCAGC | 0.0198
GTACGGTA | 0.0177
ACCCCGTG | 0.181
TATTCTAA | 0.0298
CCGGATAC | 0.351
ATCTTTCC | 0.265
CTCACGGA | 0.325

Sequence | PBM E-score
AAATCGGA | 0.326
CATCGGAA | 0.422
TTGCGAAA | 0.119
CAGAACCG | 0.116
CGGAATCA | 0.456
TGGCGTAA | -0.263
CTTCACCA | -0.153
AACTGATA | 0.0335
AGCGAACG | -0.134
AGCCGCGA | 0.187
ATCGCCGC | 0.166
ACGGACCG | 0.309
AAGCATCT | -0.243
GCCGGCTA | 0.248
CGATAGGC | -0.216
CGCGGGAC | 0.444
ACGTTCCG | 0.445
ATCTTCCG | 0.376
ATGCGCTG | -0.0256
ACCCGGCA | 0.256
CATGATTA | 0.0563
ACGCCGAT | -0.0606
CAAGGAAG | -0.0209
CCTCCAGG | -0.269
AGAACTCC | 0.0347

Sequence | PBM E-score
ATCTGATA | -0.18
TATCACGA | -0.126
CGCTGTAG | -0.00377
GATTCCAC | 0.19
AGCACCAA | -0.0317
TCCGGACA | 0.447
ATACCGCC | 0.212
ATGGAAGC | 0.179
CGCGGACC | 0.437
CCTTTCCC | 0.235
AAGCCCGG | 0.379
CACTCGCG | 0.0224
GGACGGAC | 0.293
ACCGGCGA | 0.281
GTTCCCCA | -0.173
GAGCATTA | -0.0816
GTGCGACA | -0.0394
GGCAGCCA | 0.0184
GGGAAAAA | 0.176
CGGTGTAC | -0.0705
CAATTCTC | -0.138
CAGGTAAA | -0.0305
CCGGGGAA | 0.356
TGGCGAAA | -0.0244
AGCCCAAT | -0.194

Sequence | PBM E-score
ACCGCGCG | 0.397
TCCGGAAA | 0.466
CGGCTAAA | 0.183
GTACCGGA | 0.318
ATGCACAA | -0.0898
CAAACCGA | -0.0979
CTGCTCGA | -0.176
AGAAAATA | 0.0181
GACCCGGC | 0.294
TGACGGAA | 0.445
CGTTCCTA | -0.0878
CAGGAGCG | -0.12
GTCAAGGA | -0.0724
ACACGGAT | 0.302
CCTAACTA | -0.0709
GCCCGGGA | 0.393
CCGGAGTA | 0.367
CCGGACAA | 0.329
GCTACCAC | -0.16
AAGCCGTC | 0.178
CAATTCCC | 0.133
GATTCCGA | 0.454
